Screening results deposited in PubChem BioAssay by The Scripps Research Institute Molecular Screening Center.
A selection: hits, their analogues and other compounds. The true share with any hit is near 4.2%.
DAX1 StAR inh: inhibitors of DAX1 repression of SF-1 activated StAR promoter. inhibition, % at 6.8 µM. HEK293T StAR-luciferase reporter, SF-1/DAX-1 repression relief. AID 652010. actives 1.1% (n = 370,000);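 active = inhibition above the mean over all tested compounds plus 3 SD, cut at about 3.6% in these data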;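 note: higher inhibition means more luminescence from relief of DAX-1 repression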
hcDAF-12 act: H. contortus DAF-12 activation, primary screen. HEK293 hcDAF-12 lit1-tk-luc reporter, luminescence; 0% DMSO, 100% Δ7-dafachronic acid. activation, % at 6.8 µM. actives 1.4% (n = 370,000);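 active = activation above the mean of all tested compounds plus 3 SD, cut at about 5.5% in these data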
ssDAF12 agonist: S. stercoralis DAF-12 activation, primary screen; HEK293 ssDAF-12/GRIP1 lit1-tk-luc reporter, luminescence; % of 3 µM dafachronic acid response; activation, % at 6.8 µM; actives 1% (n = 370,000); AID 652126;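 active = activation above the mean over all tested compounds plus 3 SD, cut at about 0.9% in these data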
SMARCA2 activ: SMARCA2 function activation, primary screen. MG213 cells, MMTV-luciferase reporter, dexamethasone, overnight. activation, % at 9.1 µM. AID 652017. actives 1% (n = 370,000); in the data active = activation above about 7.8%
hgDAF12 agonist: activates the H. glycines DAF-12 receptor ligand-binding domain | HEK293 GAL4-hgDAF12 UAS-luciferase reporter, agonist luminescence; normalized to butyrate control | activation, % at 6.8 µM | actives 1.8% (n = 370,000) | AID 687014;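 active = activation above a cutoff set at the mean of all screened compounds plus 3 SD, cut at about 10% in these data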
Of the large screens only hits and unclear results are named; the others gave an inactive call.

COc1ccc(-c2csc(Nc3ccccn3)n2)cc1OC	ssDAF12 agonist 0.9
O=c1c(/C=N/Nc2ccccc2)c(Sc2nnnn2-c2ccccc2)nc2ccccn12	hcDAF-12 act 6.3, hgDAF12 agonist 12.3
COC(=O)[C@@]12CCCCC3=C1N(CCC3)C(=O)[C@H]2CC(=O)N1CCSCC1	ssDAF12 agonist 1.5
O=C(Nc1ccncc1)c1ccc(F)cc1	none
O=C(NCc1ccccn1)Nc1ccc(Br)cc1Cl	DAX1 StAR inh 5.2
Cc1ccc(C(=O)NCC(c2ccco2)N2CCCCC2)s1 (stereo not drawn)	none
COC(=O)c1cccc(NC(=O)c2cccc(-n3cnnn3)c2)c1	none
COc1ccc(C(C(=O)NCc2ccccc2)n2c(-c3ccccn3)nc3ccccc32)cc1 (stereo not drawn)	none
COc1ccc(CC(=O)N2N=C(c3ccncc3)CC2(O)C(F)(F)F)cc1 (stereo not drawn)	none
c1coc(CNc2c3c(nc4ncnn24)CCCC3)c1	none
CC(C)(C)n1ncc2c(=O)n(CC(=O)NCc3ccccc3Cl)cnc21	hcDAF-12 act 6.1
COCC(=O)N1C[C@H]2CON(C)[C@H]2C[C@H]1c1ccc(N2CCCCC2)cc1	none
Cc1ccc2c(=O)n3c(nc2c1)C(Cc1ccccc1)NC(=O)c1cc2ccccc2cc1-3 (stereo not drawn)	ssDAF12 agonist 1.2
CC1(c2nc3ccccc3[nH]2)CCCC2=Nc3ccccc3CN21 (stereo not drawn)	none
Cc1ccc(N(CC(=O)Nc2ccc(-c3nc4ccc(C)cc4s3)cc2)S(C)(=O)=O)cc1	DAX1 StAR inh 4.4, ssDAF12 agonist 0.9, hgDAF12 agonist 12
O=C(CSc1nnc(-c2cccc(Cl)c2)n1Cc1ccco1)Nc1ccc2c(c1)OCO2	none
O=C(COc1ccc(C(=O)c2ccccc2)cc1)Nc1ncccc1O	none
CC(=O)C1=C(C)N(CC(C)C)C(=S)NC1c1cccc(Cl)c1 (stereo not drawn)	none
Cc1cnc(NC(=O)c2cccs2)s1	hcDAF-12 act 6.2, hgDAF12 agonist 12
CC(=O)Nc1nc(-c2cccs2)cs1	none
CCN(CC)c1ccc(C(=O)OCC(=O)Nc2sccc2C#N)cc1	hgDAF12 agonist 10.7
Cn1ccsc1=NC(=O)c1ccccc1F	none
O=C(C[C@@H]1C[C@H]2c3cc(NC(=O)c4cccnc4)ccc3O[C@H]2[C@H](CO)O1)NCc1ccc(Oc2ccccc2)cc1	none
Cc1ccc2cc(C#N)c(SCC(=O)NCC3CCCO3)nc2c1 (stereo not drawn)	none
O=C(Cn1c2[n+](c3ccc(C(F)(F)F)cc31)CCCCC2)Nc1ccccc1	hcDAF-12 act 5.9
Cc1ccc(-c2nc3sc4c(c3c(=O)n2N)CCCC4)cc1	hcDAF-12 act 5.8, hgDAF12 agonist 12
CC(=O)Cc1nsc(Nc2ccc(F)cc2)n1	none
Nc1ccn([C@@H]2O[C@H](C(=O)N[C@H](Cc3ccccc3)C(=O)N3CCN(CCO)CC3)[C@@H](O)[C@H]2O)c(=O)n1	none
CC(=O)c1c(C)[nH]c(C(=O)Nc2ccc(Cl)cc2F)c1C	hgDAF12 agonist 11.3
COc1ccc(CNC(=O)CN(c2cccc(OC)c2)S(C)(=O)=O)cc1	none
COc1cccc(/C=C(/C#N)c2nc3ccccc3[nH]2)c1OC(C)C(=O)O (stereo not drawn)	ssDAF12 agonist 1.0
O=C1c2ccccc2-c2nnc(-c3ccc(O)cc3)cc21	hcDAF-12 act 5.9, hgDAF12 agonist 11
CC(C)c1nc(N(C)S(C)(=O)=O)nc(-c2ccc(F)cc2)c1/C=C/[C@H](O)C[C@@H](O)CC(=O)O	none
CCOc1ccc(-n2c(SCC(=O)Nc3cc(C)c(NC(=O)c4ccccc4)cc3OC)nnc2-c2ccncc2)cc1	none
COc1ccccc1OCC(=O)N/N=C1\CCCCc2ccccc21	none
Cc1cc2nc(-c3ccc(SCC(=O)Nc4ccc(S(=O)(=O)N5CCCC5)cc4)nc3)[nH]c2cc1C	DAX1 StAR inh 3.7
CC(C)C[C@H]1COc2cccc(F)c2S(=O)(=O)N1Cc1cn(Cc2ccco2)nn1	none
CCc1ccc(NC(=O)NCC2CCN(Cc3cccc(Cl)c3)CC2)cc1	none
CC[n+]1c(/C=C/c2c[nH]c3ccccc23)ccc2cc(C)ccc21	none
CCc1noc(C)c1C(=O)NCCc1ccc(F)cc1	none
Oc1ccc(Cl)cc1C1=NNC(c2cccs2)C1 (stereo not drawn)	hcDAF-12 act 5.7, hgDAF12 agonist 14
COC(=O)c1cc(-c2cc3ccccc3s2)c(=O)n2c1CCC2	none
Cc1cc(N2CCN(C(=O)OC(C)(C)C)C[C@H]2C)ccc1N1C[C@@H](C)O[C@@H](C)C1	none
CCN(CC)CCCn1c2c(c(SCC(=O)Nc3cccc(C(C)=O)c3)nc1=O)CCC2	none
CCc1cc2c(nc1CC)CCCN2Cc1ccc(Br)cc1	none
S=C(Nc1ccccc1)N1CCN(c2ccccn2)CC1	ssDAF12 agonist 1.9
Cc1cc(C(=O)Nc2ccc(Cl)c(Cl)c2)n(-c2ccccc2)n1	none
CCOC(=O)c1cc(-c2ccc(N)cc2)sc1N	none
CN(C(=O)c1ccccc1OCC(=O)Nc1ccc(Br)cc1)c1ccccc1	ssDAF12 agonist 1.0
C=CCN1[C@@H](CC(C)C)COc2cccc(N3CCCC3)c2S1(=O)=O	none
c1ccc(-c2noc(C34CC5CC(CC(C5)C3)C4)n2)nc1	hcDAF-12 act 6.3, ssDAF12 agonist 0.9
N/C(=N\OC(=O)c1ccc(Cl)c(Cl)c1)c1ccccn1	DAX1 StAR inh 4.2, hgDAF12 agonist 11
O=C(Nc1ccc2c(c1)OCCO2)c1cnc2n(c1=O)CCS2	DAX1 StAR inh 3.7
O=C1CC(SC2=NCCS2)C(=O)N1c1ccc(Br)cc1 (stereo not drawn)	none
c1csc(-c2noc(COc3ccc4c(c3)CCCC4)n2)c1	DAX1 StAR inh 4.0, hgDAF12 agonist 12
CC1(C)CC(=O)C2=C(C1)OC(N)=C(C#N)C21C(=O)N2CCCc3cccc1c32 (stereo not drawn)	ssDAF12 agonist 1.0
COc1cccc(OC)c1C(=O)NNC(=O)c1cccc(COc2ccc3c(c2)CCC3)c1	hgDAF12 agonist 11.9
O=C(NNc1nc2c(F)cccc2s1)c1ccc(F)cc1	ssDAF12 agonist 1.3
O=C(CSc1nnc(NC2CCCCC2)s1)N1CCOCC1	DAX1 StAR inh 4.1
CC1CCN(C(=O)COC(=O)c2ccc3c(c2)OCO3)CC1	hgDAF12 agonist 12.0
O=C(NNC(=S)NC(=O)c1sc2ccccc2c1Cl)c1ccc(Cl)cc1	ssDAF12 agonist 1.2
Cn1c(=O)c2c(ncn2CC(=O)Nc2nc3ccc(F)cc3s2)n(C)c1=O	hcDAF-12 act 6.2
Cc1cccc2sc(NNC(=O)c3cc(=O)c4ccccc4o3)nc12	hcDAF-12 act 6.0, ssDAF12 agonist 1.4
